Screens: PubChem, National Center for Advancing Translational Sciences (NCATS)
Hits are enriched below; roughly 11% of the tested compounds scored in any of these assays.
HPGD block: blocks human HPGD enzyme activity; actives 4.3% (n = 150,000); purified HPGD, NADH fluorescence kinetic, PGE2 substrate; Potency, µM, for the others: top-dose activity change, negative = inhibition, actives largely listed as inhibitors; P15428; also: potency is read from the fitted curve at half-maximal effect
Target sequence (P15428 whole entry, looked up): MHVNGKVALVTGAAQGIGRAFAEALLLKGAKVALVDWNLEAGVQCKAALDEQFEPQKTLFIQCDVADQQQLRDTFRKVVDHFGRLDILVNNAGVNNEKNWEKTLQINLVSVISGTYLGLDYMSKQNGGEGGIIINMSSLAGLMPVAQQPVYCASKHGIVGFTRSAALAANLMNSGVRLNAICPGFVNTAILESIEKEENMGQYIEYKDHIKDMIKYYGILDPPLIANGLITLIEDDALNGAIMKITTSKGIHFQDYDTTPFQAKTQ
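NADH formation kinetics: reaction with 30 uM PGE2 and 1 mM NAD+ (final), 20 nM enzyme, Tris-HCl pH 8 with Tween 20, after 15 min compound preincubation at room temperature. Fluorescence change, last versus first of five reads.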
ALDH1A1 inh: blocks purified human ALDH1A1 activity; Purified ALDH1A1, NADH fluorescence, propionaldehyde substrate; Potency, µM (highest dose often 75.3 µM), for inactives: top-dose activity, negative = inhibition, hits mostly inhibitors; actives 7.3% (n = 220,000); AID 1030;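 also: potency is read from the fitted curve at half-maximal effect; plate controls were no enzyme wells and a reference inhibitor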
PNC assembly inh: perinucleolar compartment assembly inhibition. actives 3.1% (n = 140,000). PC3M PTB-GFP, PNC prevalence imaging, 16 h; active compounds read low. activity change (PNC), negative = inhibition, % at 10 µM;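 active = readout at or below -70, meaning at least 70% loss of cells showing the perinucleolar compartment, a nuclear body marking cancer cells; inconclusive = readout between -30 and a set limit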;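 also: plate controls were DMSO wells for no effect and camptothecin positive control wells for full effect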
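Read-out is percentage of cells bearing a perinucleolar compartment, from automated 20x imaging of fixed, Hoechst-stained PC3M PTB-GFP cells. Cells were seeded 4 h, then exposed 16 h to compound (23 nl of library stock) in duplicate plates.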
* = called active by the depositor; ? = inconclusive; / = no result shown; [ ] = remark or other dose. Unless noted, calls follow the shape of the dose curve; as a rule, active = well fitted inhibition curve with a large enough effect (not every such curve was filed as active); inconclusive = small, poorly fitted or top-dose-only effect, or another doubt; inactive = no such curve, though single readings can be large or run the other way. Unless noted, % is scaled to controls: 0 for no effect and ±100 for the full control effect.

SMILES	HPGD block	ALDH1A1 inh	PNC assembly inh
CN1C(=O)/C(=C/c2ccco2)SC1=Nc1ccc(N2CCOCC2)cc1	-4%	-2%	102
O=c1cc(-c2ccccc2)n(S(=O)(=O)c2ccccc2)o1	-18%	25µM*	4
O=C(Nc1cccc(S(=O)(=O)N2CCOCC2)c1)c1ccc(Cl)c([N+](=O)[O-])c1	/	-6%	/
Cc1cc(C)n2nc(CC(=O)NCc3ccccc3Cl)nc2n1	/	11%	6
Cc1ccc(S(=O)(=O)Nc2ccccn2)cc1[N+](=O)[O-]	/	-41%	/
CCCNC(=O)CNC(=S)N(Cc1ccccc1F)C1CCCCC1	/	10µM*	/
O=C(NC(=S)Nc1ccccn1)c1cc(-c2ccccc2)nc2ccccc12	-24%	-11%	-3
CC(C)(CC(=O)O)CC(=O)Nc1ccc(Oc2ccc(C(C)(C)C)cc2)nc1	/	8.9µM*	/
CSc1ccccc1NC(=O)CN(C)CC(=O)Nc1ccc(Cl)cc1F	-17%	4%	-24
Cn1c(C(=O)OC(C(=O)NC2CCCCC2)c2ccncc2)cc2sccc21 (stereo not drawn)	-19%	-5%	-6
O=C(/C=C/c1ccc(Cl)cc1)Nc1nccs1	/	2%	/
O=C(CN1C(=O)C2C3C=CC(C3)C2C1=O)OCC(=O)c1ccccc1 (stereo not drawn)	25µM*	0%	5
COc1ccccc1OCC(=O)N/N=C1/SCC(=O)N1Cc1ccccc1	-17%	0%	-13
O=C(CCn1c(=O)[nH]c2ccsc2c1=O)Nc1ccc(F)c(F)c1	?	-8%	42
N#CC(c1nc2ccccc2nc1N1CCOCC1)S(=O)(=O)c1ccccc1 (stereo not drawn)	/	4%	/
Cc1nc2cc(CO)ccc2s1	-5%	2%	22
COc1ccc(C2SCCN2C(=S)Nc2cccc(Cl)c2)cc1 (stereo not drawn)	-12%	?	-102*
CC(C)c1nnc(NC(=O)CS(=O)(=O)Cc2ccccc2)s1	/	7.9µM*	/
Cc1ccc(O)c(C2=Nc3ccccc3N=C(c3cccs3)C2)c1	-8%	-3%	?
CCSc1nnc(NC(=O)CSc2nnc(-c3c[nH]c4ccccc34)n2CC)s1	-23%	?	?
CC(C)CN(C)C(=O)CCc1nnc(Cc2ccc(-c3ccccc3)cc2)o1	/	-2%	/
O=C(NNC(=O)c1cccnc1SCc1cccc([N+](=O)[O-])c1)c1cccnc1	-16%	?	?
Cc1nc([N+](=O)[O-])c(Sc2nc3ccc([N+](=O)[O-])cc3[nH]2)n1Cc1ccccc1	?	7.5µM*	?
C(=C\c1ccccc1)/CSc1nnc(-c2cnccn2)n1Cc1ccco1	-20%	22µM*	9
CCOC(=O)c1cc(-c2ccco2)nc2c1c(C)nn2-c1cccc(Cl)c1	?	?	-19
SMILES	HPGD block	ALDH1A1 inh	PNC assembly inh
CCC(CC)C(=O)Nc1nnc(SCC(=O)N2CCN(c3ccccc3OC)CC2)s1	-12%	13µM*	-3
CC1CN(C2=N/C(=C/c3ccc4c(c3)OCO4)C(=O)N2)CC(C)O1 (stereo not drawn)	/	-5%	/
Cc1cc(=O)c(C(=O)O)nn1-c1ccccc1	/	3%	/
Cc1cc(C)cc(OCC(=O)NNC(=O)CCC(=O)NCc2ccccc2)c1	-8%	-10%	?
Cc1cccc(NC(=O)c2cc(NC(=O)C3CCCCC3C(=O)O)ccc2N2CCCCC2)c1 (stereo not drawn)	1%	18µM*	-7
Cc1ccccc1CS(=O)(=O)Cc1ccc(C(=O)NCc2ccco2)o1	1%	-8%	120
Cc1ccc(C)c(S(=O)(=O)N(C(=O)c2ccncc2)c2ccc(OC(=O)c3ccncc3)cc2)c1	/	2%	/
COc1ccc(C(C#N)N2CCCCCC2)cc1OC (stereo not drawn)	-12%	?	-10
Cc1nc(CSc2n[nH]c(=O)n2-c2cccc(F)c2)cs1	/	6%	/
Cc1n[nH]c(C)c1Sc1ccccc1[N+](=O)[O-]	/	-4%	/
CCNc1nc(N)nc(Oc2ccc(OCCOc3ccccc3)nn2)n1	25µM*	2%	12
COc1ccc(C(=O)NNC2=CC(=O)CC(C)(C)C2)cc1	0%	-3%	-8
COc1ccc(-c2nc3ccccc3c(=O)n2CCOc2cccc(C)c2C)cc1	?	?	34
Cc1cccc(C)c1NC(=O)COC(=O)CCC(=O)c1cccs1	/	-2%	/
Cn1c(SCC(=O)Nc2cc(C(C)(C)C)nn2-c2ccccc2)nc2ccccc21	-1%	4%	-14
C[C@@H]1/C=C\CC(=O)OC[C@H](C)C(=O)N[C@@H](C)C(=O)OC1	/	8%[13.5 µM]	/
COc1ccc(C2=NOC3(CC(=O)N(c4ccc5ccccc5c4)C3=O)C2)c(OC)c1 (stereo not drawn)	-17%	-1%	?
CCCCNC(=O)CSc1nc2ccccc2n1S(=O)(=O)c1ccc(Br)cc1	2.5µM*	10%	-2
c1ccc(Cc2nnc(N3CCCCC3)c3ccccc23)cc1	/	-8%	/
Cc1ccc(N(CC(=O)N2CCN(C3CCCCC3)CC2)S(=O)(=O)c2cccnc2)cc1	-7%	?	6
Cc1ccc(/C=N/NC(=O)CSc2nnc(-c3ccc(Cl)cc3)n2-c2ccc(Cl)cc2)o1	-4%	10µM*	24
CC(Sc1nnnn1-c1ccccc1)C(=O)Nc1ccccc1-c1ccccc1 (stereo not drawn)	-1%	?	-134*
CNS(=O)(=O)c1cccc(C(=O)OCC(=O)Nc2sc3c(c2C#N)CCCCC3)c1	/	25µM*	19
COC(=O)CCCCCN1C(=O)/C(=C\c2ccncc2)SC1=S	/	25µM*	/
O=C(NC(CSSCC(NC(=O)c1ccccc1)C(=O)O)C(=O)O)c1ccccc1 (stereo not drawn)	/	-1%	/
SMILES	HPGD block	ALDH1A1 inh	PNC assembly inh
O=C(Nc1ncnc2sc3c(c12)CCCC3)c1ccncc1	/	-8%	/
CC1=NN(C(=O)c2ccc(Cn3nc(C)cc3C)o2)C(O)(C(F)(F)F)C1 (stereo not drawn)	-12%	7%	13
Cc1cc2ccccc2n1CCNC(=O)C(C)Oc1ccccc1 (stereo not drawn)	-15%	?	-108*
COc1cccc(-n2nnc(S(=O)(=O)c3ccc(C)cc3)c2N)c1	/	9%	/
O=C(c1ccccc1)C(Sc1ncn[nH]1)c1ccccc1 (stereo not drawn)	40µM*	?	2
COc1ccc(-n2c(=O)c3c4c(sc3n3c(=S)[nH]nc23)COC(C(C)C)C4)cc1 (stereo not drawn)	/	15%	/
Cc1oc(/N=C/c2cccc3ccccc23)c(C#N)c1C	-17%	?	26
CC[C@@H]1CC(=O)N(SC[C@H](N)C(=O)O)C1=O	-6%	-1%[13.5 µM]	/
Cn1nc(C(=O)Nc2nc3ccccc3[nH]2)c2ccccc2c1=O	-15%	-4%	?
CN(C(=O)c1ccc(=O)n(Cc2ccc(Cl)cc2)c1)c1ccccc1	/	14µM*	/
Cc1ccc(NC(=O)CCC(=O)NNC(=S)Nc2ccccc2)c(C)c1	/	8.9µM*	/
Cc1cc(C)nc(SCc2ccc(C(=O)N/N=C/c3cccc(O)c3O)cc2)n1	-13%	0%	8
COC(=O)C1=C(O)/C(=C\c2cc(C)n(-c3ccccc3C)c2C)N=C1C	-20%	?	?
COc1ccc(-n2c(SC3CCOC3=O)nc3ccccc32)cc1 (stereo not drawn)	0%	6%	15
